Laboratory results as given in PMC5540273 (PLoS ONE, 2017).

Key:
[1] = system: PIK3C2B
[2] = system: PIK3CA
[3] = system: PIK3CG
[4] = system: PDGFRB
[5] = system: PDPK1
[6] = system: PKN1
[7] = system: PIK3CB
[8] = system: PIK3CD
[9] = system: PLK2
[10] = system: PHKG2
[11] = system: T1, PCTK3
T1 construct: gene CDK18

[12] = system: T2, PIP5K2C
T2 construct: gene PIP4K2C

[13] = system: T3, PIK4CB
T3 construct: gene PI4KB

[14] = system: T4, PCTK1
T4 construct: gene CDK16

[15] = system: PDGFRA
[16] = system: PRKCI
[17] = system: PIP5K1C
[18] = system: PIKFYVE
[19] = system: T5, PCTK2
T5 construct: gene CDK17

[20] = system: T6, PKAC-beta
T6 construct: gene PRKACB
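Note: kd values determined as follow-up on hits from a single-replicate KINOMEscan panel screen.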

## Fc1ccc(-c2nc3n(c2-c2ccncc2)CCS3)cc1 [GI98581]
[1]
  Kd: > 10 µM
[2]
  Kd: > 10 µM
[3]
  Kd: > 10 µM

## Cc1ccc(NC(=O)Nc2ccc(Cl)c(C(F)(F)F)c2)cc1-c1ccc(C(=O)Nc2ccncc2)cc1 [GSK1398470]
[4]
  Kd: 270 nM

## CC[C@@H]1CO[C@H](C(=O)Nc2ccccc2)CN1c1cc(-c2ccc3c(N)n[nH]c3c2)nc(NC)n1 [GSK2376236]
[5]
  Kd: 1.7 nM
[6]
  Kd: > 10 µM

## Cc1c(Cn2c(C)c(C)n3c(=O)cc(N4CCOCC4)nc23)cccc1C(F)(F)F [GSK2328680]
[7]
  Kd: 16 nM
[8]
  Kd: 620 nM
[9]
  Kd: > 10 µM

## Cc1ccc(NC(=O)Nc2ccccc2F)cc1-c1ccc(C(=O)Nc2ccncc2)cc1 [GSK1398477]
[4]
  Kd: 47 nM

## Cc1nccc(-c2c(-c3ccc(F)cc3)ncn2CCCN2CCOCC2)n1.Cl [SB-282975]
[10]
  Kd: > 10 µM

## COc1cccc(NC(=O)Nc2ccc(C)c(-c3ccc(C(=O)Nc4ccncc4)cc3)c2)c1 [GSK1398474]
[4]
  Kd: 40 nM
[1]
  Kd: > 10 µM
[2]
  Kd: > 10 µM
[3]
  Kd: > 10 µM

## COc1ccc(Nc2nccc(NCCNC(=O)Nc3cc(C)ccc3C)n2)cc1 [GSK1379899]
[1]
  Kd: > 10 µM
[2]
  Kd: > 10 µM

## CC(=O)c1c(C)c2cnc(Nc3ccn(C)n3)nc2n(C2CCCC2)c1=O
[11]
  Kd: > 10 µM
[12]
  Kd: 110 nM

## O=c1cc(N2CCOCC2)nc2n(Cc3cccc(Cl)c3Cl)c3ccccc3n12 [GSK2299009]
[7]
  Kd: 860 nM

## Nc1nccc(-c2c(-c3ccc(F)cc3)ncn2C2CCN(Cc3ccccc3)CC2)n1 [SB-219980]
[12]
  Kd: 93 nM

## NS(=O)(=O)c1cccc(N/C=C2\C(=O)Nc3ccc(S(=O)(=O)Cc4c(Cl)cccc4Cl)cc32)c1 [GSK398099]
[13]
  Kd: 1200 nM

## Cc1c(Cn2c3ccccc3n3c(=O)cc(N4CCOCC4)nc23)cccc1C(F)(F)F [GSK2306394]
[7]
  Kd: 680 nM
[13]
  Kd: > 10000 nM
[6]
  Kd: > 10 µM

## Cc1ccccc1Cn1ccn2c(=O)cc(N3CCOCC3)nc12 [GSK2269905]
[7]
  Kd: 27 nM

## Cc1ccc(NC(=O)Nc2ccccc2)cc1-c1ccc(C(=O)Nc2ccncc2)cc1 [GSK1398471]
[4]
  Kd: 28 nM

## COc1ccc(Nc2nccc(N3CCC(NC(=O)C(C)c4ccc(Cl)cc4)CC3)n2)cc1 (stereo not shown) [GSK1379812]
[14]
  Kd: > 10000 nM

## Cn1cnc2c(N)ncnc21 [SKF-97623]
[15]
  Kd: > 10000 nM

## CNC(=O)c1ccc(C)c(-n2c(C)cc(OCc3ccc(F)cc3F)c(Br)c2=O)c1
[16]
  Kd: > 10 µM

## CCn1c(-c2c(N)noc2C)nc2cnccc21 [SB-737856]
[7]
  Kd: > 10000 nM

## O=C(Nc1n[nH]c2cc(-c3ccsc3)ccc12)C1CC1 [SB-732932]
[4]
  Kd: 700 nM

## Cc1cnc(N)c(/C=C/c2cncc(C(=O)NCCc3ccc(Cl)cc3Cl)c2)c1.Cl [GSK190937]
[15]
  Kd: 39 nM
[4]
  Kd: 140 nM

## Cc1ccc(NC(=O)c2ccc(Cl)cc2)cc1-c1ccc(C(=O)Nc2ccncc2)cc1 [GSK1398467]
[4]
  Kd: 9.7 nM

## O=c1cc(N2CCOCC2)nc2n(Cc3ccccc3F)ccn12 [GSK2297428]
[7]
  Kd: 180 nM

## Cc1ccc(NC(=O)Nc2ccc(Cl)cc2)cc1-c1ccc(C(=O)Nc2ccncc2)cc1 [GSK1398472]
[4]
  Kd: 86 nM

## CS(=O)(=O)Cc1ccc(Nc2nccc(-c3c(-c4cccc(NC(=O)C5CCCCC5)c4)nn4ncccc34)n2)cc1 [GSK350559]
[4]
  Kd: 74 nM
[17]
  Kd: > 10 µM
[12]
  Kd: 60 nM

## CCc1ccc(-c2ccc3c(c2)-c2n[nH]cc2S(=O)(=O)N3C)cc1
[18]
  Kd: > 10 µM

## O=C(Nc1n[nH]c2nc(-c3ccco3)c(Br)cc12)C1CCN(Cc2ccccc2)C1.O=C(O)[C@H](O)[C@@H](O)C(=O)O (stereo not shown) [SB-742034]
[14]
  Kd: 150 nM
[19]
  Kd: 240 nM

## CNCc1ccc2nc(NC(=O)c3ccc(C(C)(C)C)cc3)cn2c1
[1]
  Kd: > 10 µM
[2]
  Kd: > 10 µM

## CNc1nc(-c2ccc3c(N)n[nH]c3c2)cc(N2C[C@@H](C(=O)Nc3ccccc3)CC[C@H]2C)n1 [GSK2298859]
[5]
  Kd: 1.7 nM

## O=C1NC(=O)C(c2ccc(Cl)cc2)=C1Nc1cccc(Cl)c1 [SB-317651]
[7]
  Kd: 160 nM
[20]
  Kd: > 10 µM

## CN1c2ccc(-c3ccc(C(N)=O)cc3)cc2-c2[nH]ncc2S1(=O)=O
[17]
  Kd: 6.4 µM
